Screening data as filed in PubChem.
HT1080NT lethal – qHTS for induction of synthetic lethality in tumor cells producing 2HG: qHTS for the HT-1080-NT fibrosarcoma cell line | HT-1080-NT fibrosarcoma viability, CellTiter-Glo ATP luminescence, 48 h | Potency, µM (doses to about 46.1 µM), hits mostly cytotoxic | 1.6% of 360,000 active;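 further: NT is the 2HG producing partner of a matched IDH1 knockdown line; nearly all actives have a fitted effect of over 55% in size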
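Read-out is CellTiter-Glo luminescence after 10 minutes at room temperature, following 48 hours' compound treatment of HT-1080-NT cells (750 cells/well, RPMI, 5% FBS, 37 degrees C).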
DT40 TDP1 CPT – qHTS for Inhibitors of human tyrosyl-DNA phosphodiesterase 1 (TDP1): qHTS in cells in presence of CPT. chicken DT40 Tdp1-/-;hTDP1 cells + 20 nM CPT, ATP luminescence, 48 h. Potency, µM (doses to about 46.2 µM), most hits filed as inhibitors. 12% of 420,000 active; further: nearly all actives have a fitted effect of over 55% in size
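Chicken DT40 Tdp1-/- cells complemented with human TDP1, 400 cells/well, exposed to compounds plus 20 nM camptothecin for at least 48 h at 37 C; viability read as ATP content by CellTiter-Glo luminescence.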
IL-1B inflam inh – qHTS for Inhibitors of Inflammasome Signaling: IL-1-beta AlphaLISA Primary Screen; THP-1 LPS/ATP IL-1B secretion, AlphaLISA, 16 h; stronger effect = lower value; activity change, % at 57.5 µM; 4.7% of 360,000 active; AID 743279, 2014; in the data active means activity change below about -50%; inconclusive means mostly about -30% to -49%
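Secreted IL-1B measured by AlphaLISA bead assay after 16 h compound exposure of THP-1 cells; compounds (final up to 57.5 uM) added 1 h before LPS (250 ng/mL) and ATP (1.25 mM) stimulation; lower signal means less secretion.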
uPA generation – qHTS for Inhibitors of Cell Surface uPA Generation; cell surface uPA generation assay, qHTS; Potency, µM (top dose mostly 38.3 µM), most hits filed as inhibitors; 0.31% of 330,000 active; active means well fitted inhibition curve with a large enough effect; inconclusive means small, poorly fitted or top-dose-only effect; inactive means no such curve, though single readings can be large or run the other way; tested in mouse RAW 264.7 cells; further: nearly all actives have a fitted effect of over 55% in size
TDP1 cell noCPT – qHTS for Inhibitors of human tyrosyl-DNA phosphodiesterase 1 (TDP1): qHTS in cells in absence of CPT | DT40 Tdp1-/- hTDP1 cells, no CPT, ATP luminescence, 48 h | Potency, µM (highest dose often 46.2 µM), usual class: inhibitors | 15% of 420,000 active; further: nearly all actives have a fitted effect of over 55% in size
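Cells were dispensed at 400 per well, compounds added by pin tool, plates incubated ≥48 hr at 37 °C, then CellTiter-Glo added for 30 min at room temperature before luminescence reading. Line: DT40 Tdp1-/- complemented with hTDP1; camptothecin omitted.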
HT1080 IDH1KD tx – qHTS for induction of synthetic lethality in tumor cells producing 2HG: qHTS for the HT-1080-IDH1KD cell line | HT-1080 IDH1 knockdown viability, ATP luminescence, 48 h | AID 686971, 2013 | Potency, µM (top dose mostly 46.1 µM), usual class: cytotoxic | 2% of 360,000 active
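% activity derives from luminescence (CellTiter-Glo), normalised to DMSO and no-cell wells. HT-1080-IDH1KD cells, 750/well, had 48 h compound exposure at 37 °C.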
A number is an active result; - = inactive; ? = inconclusive; . = not tested or not shown; [ ] = dose if it differs, or a comment. Hits are enriched below; roughly 19% of the tested compounds scored in any of these assays. Unless noted, the call rests on the fitted dose curve; in most records, active means well fitted curve in the direction sought with a large enough effect; inconclusive means small, poorly fitted or top-dose-only effect, or another doubt; inactive means no such curve, though single readings can be large; an effect the other way counts as inactive or inconclusive.

SMILES | HT1080NT lethal | DT40 TDP1 CPT | IL-1B inflam inh | uPA generation | TDP1 cell noCPT | HT1080 IDH1KD tx
O=C(N/N=C/c1cccc(OCc2ccccc2)c1)c1ccc(Br)cc1 | - | ? | - | - | 18µM | -
CCc1cccc(NC(=O)c2cc3c(=O)n(Cc4ccc(OC)cc4)ccc3nc2C)c1 | . | ? | . | . | 15µM | .
c1ccc(-c2nc(-n3ccnc3)nc(-n3ccnc3)n2)cc1 | - | 20.6µM | -84.2 | - | 10.3µM | -
Cc1ccc(C(=O)N2CCCN(c3nc4cc5c(cc4cc3C#N)OCO5)CC2)cc1 | ? | ? | - | - | 14.6µM | 20.6µM
Cc1ccc(NC(=O)C2CC(=O)Nc3ncnn32)c(C)c1 (centres undefined) | - | - | - | - | - | -
COCCN1C[C@@H](CO)O[C@@H](n2cnc3c(NCCO)ncnc32)C1 | - | - | - | . | ? | -
CN1c2ccccc2-c2nc3ccccc3n2C1c1ccccn1 (centres undefined) | - | 16.4µM | - | - | 16.4µM | -
CCOC(=O)C1CCN(c2nc(-c3ccc(C)cc3)nc3ccccc23)CC1 | - | - | - | - | - | -
COc1ccc(CCNC(=O)c2ccc3c(c2)NC(=O)CS3)cc1OC | - | - | - | - | - | -
Oc1ccccc1-c1n[nH]c(-c2ccccc2O)n1 | ? | 3.66µM | - | - | 5.17µM | ?
COc1ccc(/C=N/N2C(=O)CN(C(=O)c3ccccc3)C2c2ccc(OC)cc2)cc1 (centres undefined) | - | - | - | - | ? | -
Cc1cccc(NC(=O)c2ccc(S(=O)(=O)N3CCC(C)CC3)cc2)n1 | - | ? | - | - | 16µM | ?
COCCn1c(SCC(=O)Nc2ccc3c(c2)OCCO3)nc2c(c1=O)SC(C)C2 (centres undefined) | - | 14.6µM | - | - | ? | -
Clc1ccc(OCCN2CCCCC2)c(Cl)c1 | - | - | - | - | - | ?
O=C(CCn1c(=O)c2ccccc2n(CC(=O)NCCC2=CCCCC2)c1=O)NCc1ccco1 | - | - | - | - | ? | -[9.24 µM]
Cc1ccc(NS(=O)(=O)c2ccc3c(c2)NC(=O)CO3)cc1C | - | ? | - | - | ? | -
CC(C)(C)CC(C)(C)N=C1Nc2cc(Cl)c(Cl)cc2N[C@]12C[C@H]1CCCC(=O)N3CC[C@@H](C2)[C@@H]13 | . | ? | . | . | 11.2µM | .
O=C(NCc1ccc(Cl)c(Cl)c1)c1cc(C2CCCCN2C(=O)C2CCCCC2)on1 (centres undefined) | - | 16µM | - | . | 18µM | -
Cc1cc(C(=O)NCc2cccs2)c(C)o1 | - | 26µM | - | . | 18µM | -
CCOC(=O)c1nc(Nc2ccccc2OC)c2ccccc2n1 | . | 11.6µM | . | . | 2.59µM | .
COc1ccc(OC)c(CNC(=O)c2ccc(C)c(NC(=O)c3nsc4ccccc34)c2)c1 | . | 18µM | . | . | ? | .
Nc1ccc(/C=C/c2cc(Cl)nc3ccccc23)cc1 | . | 4µM | . | . | 4µM | .
O=C(Nc1cccc(F)c1)C1CCCN(S(=O)(=O)c2cnc[nH]2)C1 (centres undefined) | - | - | - | - | - | -
COc1ccc(-c2csc(C(C#N)=C(O)CSc3nccn3C)n2)cc1OC | - | - | - | - | ? | -
CCOc1ccc(-c2nc(C#N)c(N3CCN(C)CC3)o2)cc1 | - | - | ? | - | - | -
SMILES | HT1080NT lethal | DT40 TDP1 CPT | IL-1B inflam inh | uPA generation | TDP1 cell noCPT | HT1080 IDH1KD tx
Clc1ccc(-c2cn(-c3nc4ccccc4s3)nn2)cc1 | - | - | - | . | - | -
COc1ccc(NS(=O)(=O)c2ccc(-n3cccn3)cc2)cc1OC | . | 5.8µM | . | . | 4.61µM | .
CC(C)C(=O)NCC(c1ccc2c(c1)OCO2)N1CCN(c2ccccc2F)CC1 (centres undefined) | . | - | . | . | - | .
O=C(CN1CCCN(Cc2ccccc2Cl)S1(=O)=O)Nc1ccc2c(c1)OCCO2 | . | ? | . | . | - | .
CC1(C)S[C@@H]2[C@H](NC(=O)C(NC(=O)N3CCNC3=O)c3ccccc3)C(=O)N2[C@H]1C(=O)O (some centres undefined) | - | - | - | - | - | -
C[C@H](NC(=O)c1ccc(C(C)(C)C)cc1)C(=O)N1CCN(C/C=C/c2ccccc2)CC1 | ? | ? | ? | ? | 21µM | ?
